Assay outcomes from PubChem.
Many of the other results were omitted from the sample, so hits are more common in it than they were.
Pf Dd2 inh = blocks in vitro growth of P. falciparum Dd2. Potency, µM (highest dose often 28.9 µM), for the others: top-dose activity, negative = inhibition, most hits filed as inhibitors. P. falciparum Dd2 growth, SYBR Green, 72 h. AID 1347417. 120,000 tested, 4.3% active; active means well fitted inhibition curve with a large enough effect;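 further: plate controls were DMSO vehicle for no effect and reference drug for full effect; nearly all actives have a fitted effect of over 65% in size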
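Readout: SYBR Green fluorescence, 485 nm excitation, 535 nm emission, after ~16 h lysis at 37C. Before that, Dd2-infected red cells (2.5% hematocrit) grew 72 h with compound, 29 uM top final concentration.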
Active calls of the source: *; i = inactive; [ ] = another dose, or the depositor's remark. Potency means the concentration at half of the fitted maximal effect.

SMILES	Pf Dd2 inh
COc1ccc(-c2cc([C@H]3CN4CC[C@H]3C[C@@H]4CNC(=O)c3ccc(C)cc3)n(C)n2)cc1OC	-9%
COc1ccc(C(=O)NCC2CCN(c3cnn(C)c(=O)c3)C2)c(OC)n1 (centres undefined)	-3%
Cc1ccccc1C(=O)N1C[C@@H](COCC2CC2)[C@H](c2ccncc2)C1	-23%
Cc1ccc(NC(=O)N2CC3CC(C2)[C@H]2CCCC(=O)N2C3)cc1 (some centres undefined)	10%
O=C(O)c1ccc(CN2CC[C@@H](c3ccc4c(c3)OCO4)[C@H](O)C2)cc1	-13%
COc1ccc2c(CNCc3ccco3)c(C(=O)O)n(Cc3ccccc3)c2c1	-8%
O=C1CC2CCCC(C1)N2C(=O)c1ccc(Cl)cc1	-28%[44.1 µM]
Cc1ncoc1C(=O)N1C[C@@H](COc2ccccc2)[C@H](C(N)=O)C1	14%
CC(C)n1cc(CN2CC[C@@H](c3ccc4ccccc4c3)[C@H](O)C2)cn1	10µM*
O=C(Cc1cccc(F)c1)N1CCC(Cc2nncn2-c2ccccc2)CC1	-9%
Cn1nc(-c2ccccc2)cc1[C@H]1CN2CC[C@H]1C[C@@H]2CNS(=O)(=O)c1cccs1	-13%[44.1 µM]
COc1ccc(NC(=O)c2sc3nc(-c4ccc(OC)cc4)cc(C(F)(F)F)c3c2N)cc1	29%
O=C(Nc1ccccc1F)N1CCC(N2C(=O)C3(CCCCC3)C2c2ccncc2)CC1 (centres undefined)	4.5µM*
COc1ccccc1-c1nc(C(=O)NCc2ccc3c(c2)OCO3)n2ccncc12	13µM*
O=C(NCc1cccs1)c1cc(-c2cccc(C(F)(F)F)c2)c2nncn2n1	2µM*
O=C(NC1CC1)c1ccc2nnc(-c3ccc(Cl)cc3)n2c1	7%
O=C1NC2(CCN(Cc3ccc(F)cc3)C2)Oc2ccccc21 (centres undefined)	11µM*
Cc1nnc(-c2cc(-c3cccc(O)c3)ccn2)n1CCc1ccccc1	i
COCc1cc(=O)n(CC(=O)N2CCN(c3ccc(F)cc3)CC2)c(N2CCOCC2)n1	-4%
O=C(Cn1c2ncccc2c(=O)n1-c1ccccc1)Nc1ccc(F)c(F)c1	-16%
CN(Cc1ccccc1)Cc1cc(C[C@@H]2CC[C@H](O)[C@@H](CN)O2)no1	i
Cc1cc(C)cc(NC(=O)CN2C(=O)CN=C(c3ccccc3)c3cc(Cl)ccc32)c1	-18%
COCCNC(=O)c1nc(-c2ccccc2OC)c2cnccn12	-8%[44.1 µM]
O=C1NC2(CCCN(Cc3ccncc3)C2)Oc2ccccc21 (centres undefined)	-21%[44.1 µM]
COc1ccccc1NC(=O)CCn1cc(-c2nccn2C)nn1	-10%
SMILES	Pf Dd2 inh
Cc1cccc(C)c1-c1nc(C(=O)NCc2cccnc2)n2ccccc12	-19%
Cc1nc(-c2cccs2)cc([C@H]2CN3CC[C@H]2C[C@@H]3CNC(=O)c2ccc(N(C)C)cc2)n1	7.1µM*
Cc1ccccc1-n1cc(-c2ccnc(NC(C)Cc3ccncc3)n2)cn1 (centres undefined)	8.9µM*
O=C(NC1CCCc2c1[nH]c1ccc(F)cc21)c1ccc(Br)o1 (centres undefined)	-15%
Cc1nc(N)nc(C)c1CC(=O)N1CCn2nc(C(O)CO)cc2C1 (centres undefined)	-5%
CCc1nc2c(c(-c3ccc(Cl)cc3)n1)CN(C(=O)Cc1cccc(Cl)c1)CC2	4.5µM*
COc1ccccc1NC(=O)N1CCC(Oc2ncccc2C(=O)N2CCOCC2)C1 (centres undefined)	17%
Cn1nc(-c2ccc3ccccc3c2)cc1[C@H]1CN2CC[C@H]1C[C@@H]2CNC(=O)Nc1ccccc1	i
O=C(NCc1ccccc1Cl)c1cc2c(s1)-c1ccccc1SC2	-1%
CCC(=O)N(CCC(c1ccccc1)c1ccc2c(c1)OCO2)Cc1ccc(OC(C)C)cc1 (centres undefined)	-29%
CN1C[C@@H](NC(=O)c2cccnc2)C[C@H]1c1nc(-c2ccncc2)no1	-28%[44.1 µM]
O=C(Nc1cccc(C(F)(F)F)c1)O[C@@H]1CO[C@H]2[C@@H]1OC[C@@H]2NS(=O)(=O)c1cccc2cccnc12	-22%
COc1ccc(OC2CN(C(=O)c3ccccc3)C2)cc1	21%[44.1 µM]
Cc1ccsc1C(=O)N1CCCCCC1c1nnc(-c2ccccc2)o1 (centres undefined)	i
O=C1NC2(CCCN(Cc3ccsc3)C2)COc2ccccc21 (centres undefined)	0%[44.1 µM]
O[C@H]1CC[C@@H](Cc2cc(COc3ccccc3)on2)O[C@@H]1CNCc1cccc(Cl)c1	1.3µM*
Cc1ccc(CN2C[C@H]3CN(Cc4ccc(C(=O)O)cc4)CCN3C2=O)cc1	i
CN(C)C1CCN(c2ccc(C(=O)N3CCC(N4CCOCC4)CC3)cn2)C1 (centres undefined)	2%
COCCn1ncc(N2CCC(NC(=O)CC3CCCC3)CC2)cc1=O	11%
Cc1noc([C@@H]2CN(S(=O)(=O)c3ccc(Cl)s3)C[C@H]2C(N)=O)n1	-3%
CC(=O)Nc1ccc(C2(C(=O)N(C)Cc3ccccc3)CCCCC2)cc1	i
COCCNC(=O)c1ccc(CN2C(=O)NC3(CCS(=O)(=O)CC3)C2=O)cc1	8%
Cc1ccc(CNC(=O)CSc2nc3n[nH]c(C)c3c(=N)n2-c2cccc(C)c2)cc1	-13%
Cc1ccc(C(=O)N2CCCN(c3cc(-c4ccc(Cl)cc4)[nH]n3)CC2)cn1	6.3µM*
CCCc1ccc(C2Sc3ccccc3NC3=C2C(=O)c2ccccc23)cc1 (centres undefined)	3.2µM*
SMILES	Pf Dd2 inh
CC(Oc1ccccc1)C(=O)N1CCC(n2cc(-c3nc(-c4ccccc4)no3)nn2)C1 (centres undefined)	63%
O=C1CC(c2ccccc2)N(C(=O)CNC(=O)c2cc(CN3CCOCC3)on2)CCCCCN1 (centres undefined)	4%
O=C(Cc1c[nH]c2ncc(-c3ccccc3)cc12)NCCc1ccccc1	i
O=C1NCc2ccccc2CC12CCN(Cc1ccccc1Cl)C2 (centres undefined)	-20%
COCC(=O)N1CCC2(CC1)Cc1ccccc1NC2=O	1%[44.1 µM]
CCC(=O)N1CCCC1c1nc(CCOCC2CCOCC2)no1 (centres undefined)	-23%
O=C(NCc1cccnc1)c1nc(-c2ccccc2)c2ccccn12	10µM*
COc1ccc(CCC(=O)NCc2ccc3c(c2)CCN3C(=O)c2ccc(C)cc2)cc1	21%
O=C1c2c(nc(CNC3CCOCC3)n2Cc2ccccc2)NCCN1CC1CC1	i
COc1cccc([S+](=O)([O-])N2CCC3(CC2)NC(=O)c2ccccc2O3)c1	i
COc1cncc([C@@H](NC(=O)CCc2c(C)noc2C)C2CC(O)C2)c1 (some centres undefined)	-4%
CCOC(=O)c1cnc2ccc(C)cc2c1Nc1ccc(N(CC)CC)cc1	4.5µM*
CCNC(=O)C1CCN(c2nnc(C)c3c(C)n(-c4ccc(OC)cc4)nc23)CC1	8.9µM*
O[C@H]1CC[C@@H](Cc2cc(-c3ccccc3)on2)O[C@@H]1CNC1CCCCC1	4.5µM*
O=C(N[C@@H]1CCN(C(=O)c2ccc3c(c2)OCO3)C[C@H]1O)c1cnccn1	-6%
O=C1C(N2CCN(S(=O)(=O)Cc3ccc(Cl)cc3)CC2)CCN1Cc1cccnc1 (centres undefined)	-5%
Cc1ccc(NC(=O)C(=O)NCC2(c3ccccc3)CCCC2)cc1C	3%
COc1ccc(C(=O)NC2CCCN(c3cc(-c4ccccc4)[nH]n3)C2)cc1 (centres undefined)	-23%
CC[C@H]1CN2CC[C@H]1C[C@@H]2CNCc1ccc(OC)cc1	8.9µM*
COc1ccccc1-c1nnc([C@H]2CCN(C3CCN(C)CC3)C2)o1	i
